Experiment [1] addresses rat CYP2A1, Cyp2a1 (gene 24894) (UniProt P11711). The experiment can be described thus: NVS_ADME_rCYP2A1: NovaScreen (NVS) CYP450-related Enzyme Activity (ADME) Assay for rat CYP2A1 (AID 2283114; active = hit-call score of the fitted dose curve at least 0.9, where 1 is the maximum; inactive = score below 0.9). In a few lines: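 Cell-free fluorescence enzyme-activity read on recombinant rat CYP2A1, taken 0.75 h post-dosing. Compounds were screened in duplicate at 10 uM, then hits tested in concentration series (max 20 uM); inhibition scored relative to acetonitrile baseline.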

The target of experiment [2] is human Vascular Endothelial Growth Factor Receptor 3 (VEGFR3), FLT4 (gene 2324) (UniProt P35916). Briefly: NVS_ENZ_hVEGFR3: NovaScreen (NVS) Enzymatic Assay for human Vascular Endothelial Growth Factor Receptor 3 (VEGFR3) (AID 2283229). In a few lines:
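Chemicals first run in duplicate at 25 uM, with actives re-tested in concentration series to a top of 50 uM. Recombinant VEGFR3 activity measured after 1 h via fluorescence with mobility-shift product separation; inhibition fitted relative to DMSO.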

In experiment [3] the target is rat Monoamine Oxidase, MAO-B, Central (MAOBC), Maob (gene 25750) (UniProt P19643). Briefly: NVS_ENZ_rMAOBC: NovaScreen (NVS) Enzymatic Assay for rat Monoamine Oxidase, MAO-B, Central (MAOBC) (AID 2283238). In a few lines:
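Cell-free radiometric assay, rat brain lysate. Read-out: scintillation counts, 1.17 h post-dosing. Screen 25 uM in duplicate; actives (e.g. ≥30% inhibition) then singleton concentration-response, max 50 uM. Activity loss fitted relative to DMSO.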

A short description of experiment [4]: CCTE_Shafer_MEA_acute_AB: CCTE's Alamar Blue Assay for Cytotoxicity in the Neural Acute Assay, Shafer Lab (AID 2284069).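 Also: active compounds lower the viability signal compared with DMSO wells.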 An outline of the steps: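 Cytotoxicity endpoint for acute MEA exposures of primary rat cortical neurons on day 13 or 15. Resazurin reduction is read fluorescently at 544/590 nm, with DMSO as the negative-control baseline.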
The target in experiment [5] is Cytochrome P450 2C18 (Homo sapiens) (UniProt P33260). The experiment can be described thus: NVS_ADME_hCYP2C18: NovaScreen (NVS) CYP450-related Enzyme Activity (ADME) Assay for human CYP2C18 (AID 2283103; active = hit-call score of the fitted dose curve at least 0.9, where 1 is the maximum; inactive = score below 0.9). An outline of the steps: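 Enzyme activity measured by fluorescence 0.5 h after compound addition, using recombinant CYP2C18 and a specific substrate. Actives from duplicate 10 uM screening were retested in concentration series (top 20 uM); acetonitrile served as negative baseline.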

The target in experiment [6] is human Purinergic Receptor P2Y, P2RY1 (gene 5028) (UniProt P47900). Briefly: NVS_GPCR_hPY2: NovaScreen (NVS) G Protein-Coupled Receptor Assay for human Purinergic Receptor P2Y (AID 2283281). An outline of the steps: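 Filtration scintillation readout of radioligand displacement on U937 extract, measured 1 h post-dosing. Single 25 uM duplicate screen, then singleton concentration series to 50 uM for chemicals passing threshold; DMSO as baseline.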

For experiment [7], the system named is chicken Androgen Receptor (AR), gene 422165. The experiment can be described thus: ATG_chAR_XSP1: Attagene TRANS-FACTORIAL Multi-Species (XSP1) HepG2 Assay for chicken Androgen Receptor (AR) (AID 2283768). An outline of the steps: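 Reporter mRNA read by RT-PCR with fluorescent labelling and capillary electrophoresis 24 h after chemical dosing of transiently transfected HepG2 cells. Chicken AR-Gal4 chimera, partially stimulated with 3 nM 6-alpha-fluorotestosterone; activity fitted upward relative to DMSO.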

The test system of experiment [8] is zebrafish Androgen Receptor (AR), gene 100005148. The experiment can be described thus: ATG_zfAR_XSP1: Attagene TRANS-FACTORIAL Multi-Species (XSP1) HepG2 Assay for zebrafish Androgen Receptor (AR) (AID 2283771). In a few lines: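 Gain-of-signal versus DMSO was measured as reporter transcripts quantified by RT-PCR, fluorescent labelling and capillary electrophoresis after 24 h chemical exposure. The cells were HepG2 expressing a chimeric zebrafish AR-GAL4, co-stimulated with 3 nM 6-alpha-fluorotestosterone.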

In experiment [9] the test system is turtle Androgen Receptor (AR), gene 101947425. Briefly: ATG_trAR_XSP1: Attagene TRANS-FACTORIAL Multi-Species (XSP1) HepG2 Assay for turtle Androgen Receptor (AR) (AID 2283786). An outline of the steps: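 Partial androgen stimulation is provided by 3 nM 6-alpha-fluorotestosterone in a multi-species trans-factorial panel expressing a turtle AR–GAL4 fusion in HepG2. After 24 h, reporter mRNA is measured by RT-PCR and capillary electrophoresis and fitted upward against DMSO.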

The target of experiment [10] is Estrogen receptor beta (Homo sapiens) (UniProt Q92731). Briefly: ATG_hERb_XSP1: Attagene TRANS-FACTORIAL Multi-Species (XSP1) HepG2 Assay for human Estrogen Receptor (ESR2) (AID 2283788). In a few lines:
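Transient MRTU transfection of HepG2; ERβ–GAL4 TRANS format; 24 h dosing; 3 nM 6α-fluorotestosterone co-added; RNA → RT-PCR → 6-FAM primer extension → CE; activity vs DMSO.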

The target in experiment [11] is Nuclear receptor subfamily 1 group I member 2 (Mus musculus) (UniProt O54915). The experiment can be described thus: ATG_mPXR_XSP1: Attagene TRANS-FACTORIAL Multi-Species (XSP1) HepG2 Assay for mouse Pregnane X Receptor (PXR) (AID 2283803). An outline of the steps: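 Transiently transfected HepG2 cells expressing a receptor-Gal4 chimera drive a GAL4-UAS reporter; 3 nM 6-alpha-fluorotestosterone included. Reporter mRNA read 24 h post-dose by RT-PCR and capillary electrophoresis; gain of signal relative to DMSO.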

Experiment [12] is described as follows: ATG_M_19_XSP2: Attagene TRANS-FACTORIAL Multi-Species (XSP2) HepG2 Assay for M32 Transcription Factor (Internal Marker) (AID 2283822). An outline of the steps:
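Internal background marker in a multi-species nuclear receptor TRANS panel: transfected HepG2 cells exposed 24 h, with 3 nM 6-alpha-fluorotestosterone and 1.5 nM norgestrel present. Readout is RT-PCR of reporter transcripts resolved by capillary electrophoresis, gain-of-signal versus DMSO.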

Experiment [13] addresses Nuclear receptor subfamily 1 group I member 2 (Mus musculus) (UniProt O54915). The experiment can be described thus: ATG_mPXR_XSP2: Attagene TRANS-FACTORIAL Multi-Species (XSP1) HepG2 Assay for mouse Pregnane X Receptor (PXR) (AID 2283831). An outline of the steps: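 HepG2 cells transiently transfected with GAL4-UAS reporter units expressing chimeric NR-GAL4 proteins; reporter mRNA measured 24 h after dosing by RT-PCR with 6-FAM labelling and capillary electrophoresis, gain of signal relative to DMSO.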

Experiment [14] addresses Thyroid hormone receptor alpha (Rattus norvegicus) + Thyroid hormone receptor beta (Rattus norvegicus) (UniProt P18113+P63059). Briefly: TOX21_TR_LUC_GH3_Agonist_Followup: Tox21 GH3 Thyroid Hormone Receptor Agonism Luciferase Follow-Up Assay (AID 2283939). In a few lines: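 Agonist-mode confirmatory run: 15 concentrations (5 nM to 92 uM final) on GH3 rat pituitary cells, 24 h at 37C/5% CO2, T3 as positive control. Luminescence read with ONE-Glo after 30 min.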

For a further experiment, the target named is THRA (gene 7067) (UniProt P10827). Briefly: TOX21_TRA_COA_Agonist_Followup_ratio: Tox21 Thyroid Hormone Receptor alpha Agonism through Coactivator Recruitment Follow-Up Assay, Ratio (AID 2283948; active = hit-call score of the fitted dose curve at least 0.9, where 1 is the maximum; inactive = score below 0.9). In a few lines:
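Read-out is the 520/495 nm emission ratio (ex 340 nm), scaled between DMSO-only wells as 0% and T3 wells as 100%. It reflects fluorescein-SRC-2 peptide recruitment to GST-TRα LBD detected via terbium anti-GST antibody.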

Experiment [15] deals with THRB (gene 7068) (UniProt P10828). The experiment can be described thus: TOX21_TRB_BLA_Agonist_Followup_ratio: Tox21 Thyroid Hormone Receptor beta Agonism Beta-lactamase (BLA) Follow-Up Assay, Ratio (AID 2283954). An outline of the steps: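 Agonist mode: compounds (11-point, triplicate) incubated 18 h with HEK293T cells carrying GAL4-DBD/human TRβ-LBD and UAS-β-lactamase. Blue/green (460/530 nm) FRET ratio read after 2 h CCF4-AM loading; CellTiter-Glo viability run in the same plates.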

Experiment [16] shares this target. The experiment can be described thus: TOX21_TRB_COA_Agonist_Followup_ratio: Tox21 Thyroid Hormone Receptor beta Agonism through Coactivator Recruitment Follow-Up Assay, Ratio (AID 2283963; active = hit-call score of the fitted dose curve at least 0.9, where 1 is the maximum; inactive = score below 0.9). In a few lines: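 Agonism is measured as coactivator recruitment in a purified-protein TR-FRET format, using GST-TRβ LBD at 5.0 nM, fluorescein-SRC-2 peptide at 200 nM and Tb-labeled anti-GST antibody at 2 nM. Values are 520:495 nm ratios relative to DMSO (0%) and T3 (100%).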

Experiment [17] is described as follows: CCTE_Mundy_HCI_hNP1_Pro_ResponderAvgInten: CCTE's Proliferation Assay in human neuroprogenitor cells, Mundy Lab (AID 2284224). In a few lines:
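Proliferation read as average intensity of BrdU-positive cells, imaged at 26.25 h post-dosing: chemical exposure started after 40–44 h culture, BrdU during final 4 h, paraformaldehyde fixation. Positive-direction fit relative to DMSO.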

Experiment [18] is described as follows: CCTE_Mundy_HCI_hNP1_Casp3_7: CCTE's Caspase-Glo 3/7 Assay in human neuroprogenitor cells for Apoptosis, Mundy Lab (AID 2284240; active = hit-call score of the fitted dose curve at least 0.9, where 1 is the maximum; inactive = score below 0.9). An outline of the steps: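 Luminescent caspase-3/7 readout, 26.5 h post-dose, in human neural progenitor cells from WA09 embryonic stem cells. Cells grew 40–44 h at 37 °C, 5% CO2 before chemical addition. Activity analysed as signal increase over DMSO baseline.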

Experiment [19] in a line: NVS_IC_rCaBTZCHL: NovaScreen (NVS) Ion Channel Assay for Calcium Channel, Type L, Benzothiazepine Site (CaBTZCHL) (AID 2283337). In a few lines:
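Test chemicals were added to rat cortical membranes and incubated 1.5 h with a tritiated or iodinated radioligand for the benzothiazepine site. Bound ligand was separated by filtration and counted. Actives from the 25 uM duplicate screen were retested in concentration series.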

Inconclusive results are not listed. Activity calls are given as the source filed them. The calls were made as follows, unless noted: active = hit-call score of the fitted dose curve at least 0.9, where 1 is the maximum; inconclusive = response in the unintended direction; inactive = score below 0.9.

Chain of THRB (gene 7068) (P10828 whole entry, looked up, the tested form may be a part): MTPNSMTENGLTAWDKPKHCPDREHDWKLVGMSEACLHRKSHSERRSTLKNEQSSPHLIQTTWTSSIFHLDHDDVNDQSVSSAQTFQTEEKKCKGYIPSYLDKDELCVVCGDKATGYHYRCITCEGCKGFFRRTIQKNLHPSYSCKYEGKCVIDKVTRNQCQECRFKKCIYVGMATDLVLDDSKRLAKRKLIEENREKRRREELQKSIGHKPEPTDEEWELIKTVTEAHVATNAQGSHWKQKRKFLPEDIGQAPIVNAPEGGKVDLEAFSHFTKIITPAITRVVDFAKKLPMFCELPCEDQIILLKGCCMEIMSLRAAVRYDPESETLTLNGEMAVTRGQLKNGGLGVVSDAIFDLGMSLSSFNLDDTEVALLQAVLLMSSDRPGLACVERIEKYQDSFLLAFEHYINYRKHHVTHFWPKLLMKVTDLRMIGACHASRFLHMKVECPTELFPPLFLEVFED
Chain of Nuclear receptor subfamily 1 group I member 2 (Mus musculus) (O54915 whole entry, looked up, the tested form may be a part): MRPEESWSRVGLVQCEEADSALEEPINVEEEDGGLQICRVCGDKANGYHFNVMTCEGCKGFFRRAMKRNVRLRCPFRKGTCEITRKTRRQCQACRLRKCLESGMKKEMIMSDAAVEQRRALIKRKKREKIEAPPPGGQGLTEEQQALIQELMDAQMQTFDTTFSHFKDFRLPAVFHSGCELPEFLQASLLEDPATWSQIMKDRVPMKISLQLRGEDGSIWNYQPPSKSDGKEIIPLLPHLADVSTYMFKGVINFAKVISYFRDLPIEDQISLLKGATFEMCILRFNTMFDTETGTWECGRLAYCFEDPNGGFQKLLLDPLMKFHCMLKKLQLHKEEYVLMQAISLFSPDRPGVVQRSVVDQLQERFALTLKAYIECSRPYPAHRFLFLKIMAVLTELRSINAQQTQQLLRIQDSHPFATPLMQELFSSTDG
Chain of human Purinergic Receptor P2Y, P2RY1 (gene 5028) (P47900 whole entry, looked up): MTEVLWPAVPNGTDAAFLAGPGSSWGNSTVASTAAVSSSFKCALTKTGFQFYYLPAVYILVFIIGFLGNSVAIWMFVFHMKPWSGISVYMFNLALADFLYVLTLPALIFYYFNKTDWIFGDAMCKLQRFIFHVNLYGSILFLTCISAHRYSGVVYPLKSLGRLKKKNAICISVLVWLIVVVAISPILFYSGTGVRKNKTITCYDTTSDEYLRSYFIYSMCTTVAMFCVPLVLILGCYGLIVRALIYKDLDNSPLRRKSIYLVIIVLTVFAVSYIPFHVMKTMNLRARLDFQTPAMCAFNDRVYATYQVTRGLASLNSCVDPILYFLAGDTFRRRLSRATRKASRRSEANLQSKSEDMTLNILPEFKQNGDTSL
Chain of THRA (gene 7067) (P10827 whole entry, looked up, the tested form may be a part): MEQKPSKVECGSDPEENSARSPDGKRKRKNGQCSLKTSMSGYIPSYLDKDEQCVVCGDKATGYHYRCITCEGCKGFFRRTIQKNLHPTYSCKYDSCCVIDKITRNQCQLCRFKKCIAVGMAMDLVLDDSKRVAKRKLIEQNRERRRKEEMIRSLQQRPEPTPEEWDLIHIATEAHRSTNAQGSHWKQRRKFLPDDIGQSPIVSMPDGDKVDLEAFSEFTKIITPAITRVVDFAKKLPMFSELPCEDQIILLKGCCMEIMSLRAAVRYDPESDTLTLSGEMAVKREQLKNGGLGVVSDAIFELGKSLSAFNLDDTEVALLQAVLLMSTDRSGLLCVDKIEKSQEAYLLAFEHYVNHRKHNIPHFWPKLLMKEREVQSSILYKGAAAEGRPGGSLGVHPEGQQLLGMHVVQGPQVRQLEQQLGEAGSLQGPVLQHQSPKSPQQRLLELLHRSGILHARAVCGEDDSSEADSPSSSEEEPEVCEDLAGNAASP
Chain of Estrogen receptor beta (Homo sapiens) (Q92731 whole entry, looked up, the tested form may be a part): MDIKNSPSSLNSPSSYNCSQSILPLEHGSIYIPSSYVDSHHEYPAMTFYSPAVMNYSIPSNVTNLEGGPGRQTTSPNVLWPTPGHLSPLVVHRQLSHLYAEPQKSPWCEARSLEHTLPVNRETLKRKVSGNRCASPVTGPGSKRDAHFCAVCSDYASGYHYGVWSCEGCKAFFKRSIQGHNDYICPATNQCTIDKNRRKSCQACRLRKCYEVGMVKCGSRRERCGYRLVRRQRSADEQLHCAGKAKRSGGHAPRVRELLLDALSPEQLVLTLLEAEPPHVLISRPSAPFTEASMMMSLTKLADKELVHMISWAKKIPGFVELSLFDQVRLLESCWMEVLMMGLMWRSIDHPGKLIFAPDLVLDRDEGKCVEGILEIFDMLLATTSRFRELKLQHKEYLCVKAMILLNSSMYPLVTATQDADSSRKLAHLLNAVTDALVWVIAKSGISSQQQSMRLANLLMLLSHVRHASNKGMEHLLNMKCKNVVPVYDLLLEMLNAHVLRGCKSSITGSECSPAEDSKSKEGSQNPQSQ
Chain of rat Monoamine Oxidase, MAO-B, Central (MAOBC), Maob (gene 25750) (P19643 whole entry, looked up): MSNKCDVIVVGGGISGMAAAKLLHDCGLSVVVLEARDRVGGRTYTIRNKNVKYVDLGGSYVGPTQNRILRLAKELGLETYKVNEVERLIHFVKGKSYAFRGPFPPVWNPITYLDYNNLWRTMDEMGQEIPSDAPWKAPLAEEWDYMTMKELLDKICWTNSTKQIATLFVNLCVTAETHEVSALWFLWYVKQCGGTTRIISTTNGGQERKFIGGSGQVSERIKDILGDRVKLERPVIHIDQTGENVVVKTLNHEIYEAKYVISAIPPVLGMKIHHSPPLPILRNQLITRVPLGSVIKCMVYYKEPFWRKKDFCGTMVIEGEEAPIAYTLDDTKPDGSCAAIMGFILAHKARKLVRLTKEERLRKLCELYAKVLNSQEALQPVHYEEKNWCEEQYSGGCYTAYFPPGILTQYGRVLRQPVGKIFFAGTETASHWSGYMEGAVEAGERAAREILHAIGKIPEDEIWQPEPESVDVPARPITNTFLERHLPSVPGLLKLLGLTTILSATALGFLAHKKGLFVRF
Chain of rat CYP2A1, Cyp2a1 (gene 24894) (P11711 whole entry, looked up): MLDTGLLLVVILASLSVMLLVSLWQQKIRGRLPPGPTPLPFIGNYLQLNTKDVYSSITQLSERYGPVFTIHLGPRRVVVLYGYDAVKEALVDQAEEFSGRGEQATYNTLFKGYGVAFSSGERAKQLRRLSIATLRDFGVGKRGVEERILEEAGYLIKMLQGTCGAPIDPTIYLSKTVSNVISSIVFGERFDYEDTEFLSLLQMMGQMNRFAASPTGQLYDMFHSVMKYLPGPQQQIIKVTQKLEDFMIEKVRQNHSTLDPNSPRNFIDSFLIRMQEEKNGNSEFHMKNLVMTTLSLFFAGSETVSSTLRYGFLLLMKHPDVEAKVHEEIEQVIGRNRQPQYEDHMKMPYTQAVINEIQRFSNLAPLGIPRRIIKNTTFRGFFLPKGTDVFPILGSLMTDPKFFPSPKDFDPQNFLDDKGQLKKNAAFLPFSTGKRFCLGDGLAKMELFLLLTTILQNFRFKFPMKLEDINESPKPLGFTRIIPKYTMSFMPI
Chain of Thyroid hormone receptor alpha (Rattus norvegicus) + Thyroid hormone receptor beta (Rattus norvegicus) (P63059 whole entry, looked up): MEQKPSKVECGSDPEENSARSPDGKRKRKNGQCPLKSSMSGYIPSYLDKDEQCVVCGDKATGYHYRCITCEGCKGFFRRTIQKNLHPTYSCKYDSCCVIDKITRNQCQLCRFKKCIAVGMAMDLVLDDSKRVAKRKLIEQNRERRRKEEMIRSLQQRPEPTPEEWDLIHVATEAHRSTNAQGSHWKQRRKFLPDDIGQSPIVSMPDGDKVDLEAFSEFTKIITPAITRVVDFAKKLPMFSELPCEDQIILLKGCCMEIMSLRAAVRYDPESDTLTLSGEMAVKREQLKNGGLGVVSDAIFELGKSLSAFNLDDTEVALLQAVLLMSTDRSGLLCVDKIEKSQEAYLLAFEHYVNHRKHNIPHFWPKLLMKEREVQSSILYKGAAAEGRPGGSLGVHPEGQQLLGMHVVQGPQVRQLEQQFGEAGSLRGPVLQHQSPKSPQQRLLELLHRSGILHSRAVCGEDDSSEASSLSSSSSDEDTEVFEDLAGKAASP
Chain of Thyroid hormone receptor alpha (Rattus norvegicus) + Thyroid hormone receptor beta (Rattus norvegicus) (P18113 whole entry, looked up): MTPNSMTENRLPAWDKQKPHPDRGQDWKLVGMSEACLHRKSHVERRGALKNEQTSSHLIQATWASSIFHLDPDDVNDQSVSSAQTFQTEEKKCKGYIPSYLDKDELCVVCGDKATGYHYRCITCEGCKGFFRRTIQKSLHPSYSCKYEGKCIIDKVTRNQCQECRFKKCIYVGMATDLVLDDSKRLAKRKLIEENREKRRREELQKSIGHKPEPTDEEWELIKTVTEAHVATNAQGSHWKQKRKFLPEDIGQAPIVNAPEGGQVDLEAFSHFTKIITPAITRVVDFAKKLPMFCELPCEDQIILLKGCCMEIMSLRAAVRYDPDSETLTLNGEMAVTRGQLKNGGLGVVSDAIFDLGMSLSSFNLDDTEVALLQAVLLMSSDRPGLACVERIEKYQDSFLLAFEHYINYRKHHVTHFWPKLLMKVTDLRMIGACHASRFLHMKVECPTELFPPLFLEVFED
Chain of Cytochrome P450 2C18 (Homo sapiens) (P33260 whole entry, looked up): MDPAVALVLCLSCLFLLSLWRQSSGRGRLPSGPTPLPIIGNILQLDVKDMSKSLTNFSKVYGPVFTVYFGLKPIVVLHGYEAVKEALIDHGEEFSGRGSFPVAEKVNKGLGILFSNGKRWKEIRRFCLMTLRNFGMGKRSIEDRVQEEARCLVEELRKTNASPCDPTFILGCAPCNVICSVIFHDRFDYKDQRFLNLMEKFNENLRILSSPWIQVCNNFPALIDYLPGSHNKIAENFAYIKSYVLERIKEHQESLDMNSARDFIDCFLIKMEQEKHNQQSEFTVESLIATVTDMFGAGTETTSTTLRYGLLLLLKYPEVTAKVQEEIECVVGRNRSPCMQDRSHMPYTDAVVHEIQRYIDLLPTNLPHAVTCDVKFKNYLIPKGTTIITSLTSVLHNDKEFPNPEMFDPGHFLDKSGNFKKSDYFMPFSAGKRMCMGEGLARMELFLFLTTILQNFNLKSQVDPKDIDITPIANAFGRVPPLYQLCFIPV

With `CC(Cc1ccc(C(C)(C)C)cc1)CN1C[C@@H](C)O[C@@H](C)C1` (stereo partly drawn), the values for the concentration at half-maximal activity (AC50) in experiment [1] and in experiment [3] were 3260 nM (active) and 14100 nM (active), respectively. The outcome in [2] was inactive.

Turning to `O=c1c2ccccc2c(=O)c2c1cc(Cl)c1[nH]c3c([nH]c12)c(Cl)cc1c(=O)c2ccccc2c(=O)c13`, the outcome in experiment [4] was inactive.

`CC(C)[C@@H](C(=O)O[C@@H](C#N)c1cccc(Oc2ccccc2)c1)c1ccc(Cl)cc1`: the compound was called inactive in experiment [5].

On to `CCOC(=O)NC(=S)Nc1ccccc1NC(=S)NC(=O)OCC`, for which, in experiment [6], the compound was called inactive.

In the case of `CC(C)CCCCCCCOC(=O)c1ccccc1C(=O)OCCCCCCCC(C)C`, the compound was classed as inactive in experiment [7], in experiment [8], in experiment [9], in [10], in experiment [12] and in experiment [14]. Further, the outcome in the experiment with THRA (gene 7067), with THRB (gene 7068) [15] and in the experiment with THRB (gene 7068) [16] was inactive. Also, the results for the concentration at half-maximal activity (AC50) in experiment [11] and in [13] were 611 nM (active) and 1520 nM (active), respectively.

Regarding `CNC(=N[N+](=O)[O-])NCC1CCOC1` (stereo not drawn), the compound was called inactive in experiment [17] and in experiment [18].

`c1ccc(Nc2ccc3ccccc3c2)cc1`: the result in experiment [19] was inactive.

Consider `CC1(C)[C@H](C(=O)O[C@H](C#N)c2cccc(Oc3ccccc3)c2)[C@@H]1C=C(Br)Br`, for which the call in experiment [17] and in experiment [18] was inactive.

For the compound `O=C(O)CCCc1ccc(N(CCCl)CCCl)cc1`, the result in experiment [19] was inactive.
